VDR inhibitor – inhibitors of human vitamin D receptor; 0.93% of 400,000 active; VDR-SRC2-3 peptide fluorescence polarization, 2 h; AID 504847; P11473; Potency, µM, for inactives: max response, negative = inhibition, actives largely listed as inhibitors; also: % is scaled to controls: 0 for no effect and ±100 for the full control effect
Target sequence (P11473 whole entry, looked up): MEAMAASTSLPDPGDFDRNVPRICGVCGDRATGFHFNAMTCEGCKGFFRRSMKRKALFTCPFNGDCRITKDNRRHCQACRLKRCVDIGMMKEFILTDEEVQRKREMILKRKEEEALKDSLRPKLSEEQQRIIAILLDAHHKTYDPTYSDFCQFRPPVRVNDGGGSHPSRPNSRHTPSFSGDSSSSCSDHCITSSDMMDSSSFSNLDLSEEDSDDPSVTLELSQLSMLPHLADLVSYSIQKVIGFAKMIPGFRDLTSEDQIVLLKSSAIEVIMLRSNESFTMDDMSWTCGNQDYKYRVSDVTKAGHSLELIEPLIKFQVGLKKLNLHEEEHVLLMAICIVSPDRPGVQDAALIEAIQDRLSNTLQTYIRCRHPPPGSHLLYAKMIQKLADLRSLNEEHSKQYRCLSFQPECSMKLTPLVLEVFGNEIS
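FP read-out; VDR + SRC2-3 coactivator peptide; 23 nl compound by pintool; 2 h RT incubation; reagents held at 4 deg C, protected from light.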
12-LOX inh – blocks human arachidonate 12S-lipoxygenase. AID 1671190. Potency, µM (titrated, usually from 108 µM), without a hit: top-dose activity change, negative = inhibition, most hits filed as inhibitors. 1.1% of 580,000 active. P18054. purified 12hLO, xylenol orange hydroperoxide absorbance; also: % is scaled to controls: 0 for no effect and ±100 for the full control effect
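Purified human 12hLO at 150 nM in 25 mM Hepes, 0.01% Triton X-100, pH 7.0, preincubated 15 min at room temperature with compound. Reaction started with 40 uM arachidonic acid, 30 min at room temperature. Hydroperoxide measured by Fe-xylenol orange, 573/405 nm absorbance ratio.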
GRP78 ERSR act – induces the endoplasmic reticulum stress response in human glioma cells; U87-MG GRP78 promoter luciferase reporter, 16 h; Potency, µM, inactives show at the highest dose activation, hits mostly activators; 0.02% of 420,000 active; also: series mostly up to about 76 µM; % of control where 0% means no effect; nearly all actives have a fitted effect of over 35% in size
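Stably transfected U87-MG human glioma cells carrying a GRP78-based luminescent sensor were seeded at 1000 cells/well, pin-dosed with compounds and incubated 16 h. Luciferase reagent was then added, and end-point luminescence was read after 10 min at room temperature.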
G9a block – blocks human histone lysine methyltransferase G9a | Q96KQ7 | G9a H3K9 monomethylation, AlphaScreen, 2 h | Potency, µM (highest dose often 102 µM), for inactives: top-dose activity, negative = inhibition, most hits filed as inhibitors | 8.8% of 350,000 active | AID 504332; also: % is scaled to controls: 0 for no effect and ±100 for the full control effect; nearly all actives have a fitted effect of over 75% in size
Target sequence (Q96KQ7 913-1193 limits assumed): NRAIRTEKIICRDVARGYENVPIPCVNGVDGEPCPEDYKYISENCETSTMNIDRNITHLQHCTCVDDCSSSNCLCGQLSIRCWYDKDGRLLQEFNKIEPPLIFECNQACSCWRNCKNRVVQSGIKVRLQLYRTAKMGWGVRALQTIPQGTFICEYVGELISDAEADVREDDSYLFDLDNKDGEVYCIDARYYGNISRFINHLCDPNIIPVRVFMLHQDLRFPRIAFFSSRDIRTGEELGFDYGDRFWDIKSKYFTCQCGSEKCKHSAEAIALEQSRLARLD
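Compounds were preincubated with 20 nM G9a for 15 min, after which biotinylated H3K9 peptide (500 nM) and SAM (20 uM) started a 2 h room-temperature reaction. Monomethylated product was quantified by antibody-based AlphaScreen chemiluminescence.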
Sfp inh – blocks B. subtilis Sfp PPTase activity. Q9F4F7. AID 1490. 3.5% of 310,000 active. Biochemical Sfp PPTase activity, qHTS. Potency, µM, inactives show largest response in the series, negative = inhibition, actives largely listed as inhibitors;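 also: the enzyme is Sfp with the accession as filed and its product quenches rhodamine fluorescence; 0% = enzyme reaction without inhibitor and -100% = no enzyme wells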
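After 15 min at room temperature with compound, 15 nM Sfp received 5 uM rhodamine-CoA plus 12.5 uM BHQ-2-ybbR (50 mM Hepes pH 7.6, 10 mM MgCl2). Rate came from the fluorescence difference over 30 min, ex 525/em 598 nm.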
VDR inh confirm – inhibits human vitamin D receptor, primary hit validation | shares compounds with VDR inhibitor | VDR-coactivator inhibition assay, qHTS confirmation | Potency, µM, most hits filed as inhibitors | 89% of 840 active
VDR FP – confirmation of human VDR-coactivator binding inhibitors, fluorescein label. shares compounds with VDR inhibitor. VDR-coactivator binding, fluorescein fluorescence polarization. Potency, µM (doses to about 57.1 µM), for inactives: top-dose activity change, negative = inhibition, hits mostly inhibitors. 48% of 840 active
VDR bla reporter – confirmation of human vitamin D receptor inhibitors in reporter cells; shares compounds with VDR inhibitor; AID 602202; Potency, µM (top dose mostly 46.1 µM), inactives show top-dose activity change, negative = inhibition, hits mostly inhibitors; 23% of 840 active; VDR beta-lactamase reporter cells, FRET ratio; cells co-treated with VDR agonist LG190178; also: % is scaled to controls: 0 for no effect and ±100 for the full control effect
VDR cytotox – cytotoxic in counter-screen for VDR inhibitors | shares compounds with VDR inhibitor | cytotoxicity counter-screen, cell viability, qHTS | Potency, µM (highest dose often 48.3 µM), for the others: at the top dose activity change, negative = cytotoxicity, most hits filed as cytotoxic | 18% of 840 active | AID 602204;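 also: plate controls were DMSO for no effect and high-concentration cycloheximide for full effect; nearly all actives have a fitted effect of over 75% in size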
Active calls of the source: *; [ ] = remark or other dose. This is one part of a sample in which hits are shown more often than they occur. Calls follow the shape of the dose curve; as a rule, active = well fitted curve in the direction sought with a large enough effect; inconclusive = small, poorly fitted or top-dose-only effect, or another doubt; inactive = no such curve, though single readings can be large; an effect the other way counts as inactive or inconclusive. Potency is read from the fitted curve at half-maximal effect.

For CN(C)c1ccc2nnc(-c3cc(C(=O)Nc4cccc(Cl)c4)ccn3)n2n1 the results were 12-LOX inh 12.9%[176 µM].
COc1cc(C(=O)NC(=S)Nc2ccc(Cc3ccncc3)cc2)cc(OC)c1OC was read as VDR inhibitor -9.3%, 12-LOX inh 0.0%, GRP78 ERSR act 0.0%, G9a block -34.4%[2.33 µM] and Sfp inh -6.5%.
For O=C(CNC1CCCCCC1)Nc1ccccc1N1CCCCC1 the results were VDR inhibitor 5.6%, 12-LOX inh inconclusive, GRP78 ERSR act 7.9%, G9a block inconclusive and Sfp inh inconclusive.
`CCCCSc1nnc2c(n1)OC(c1ccc(C)s1)Nc1ccccc1-2` (stereo not drawn) gave VDR inhibitor -4.0%, 12-LOX inh -12.8%, GRP78 ERSR act 1.7% and G9a block -24.5%[59 µM].
`Cc1ccccc1COc1ccc(C=O)cc1` gave 12-LOX inh -18.1%.
For O=C(NCCCn1ccnc1)Nc1ccc(Cl)c(Cl)c1 the results were VDR inhibitor 4.7%, 12-LOX inh -13.9%, GRP78 ERSR act -2.2%, G9a block -4.4%[59 µM] and Sfp inh 15.3%.
`COc1cccc2cc(-c3nn4c(C(C)C)nnc4s3)oc12` gave 12-LOX inh -31.4%.
`Cc1c(Cl)cccc1NC(=O)COc1ncnc2ccccc12` gave 12-LOX inh 55.0%.
For COCCOc1ccc(C(F)(F)F)cc1NC(=O)c1ccccc1 the results were VDR inhibitor 3.6%, 12-LOX inh 4.6%, GRP78 ERSR act -4.8%, G9a block 19.3%[59 µM] and Sfp inh 12.5%.
For CC1=NNC(=O)/C1=C\c1cn(-c2ccccc2)nc1-c1ccc(Cl)cc1 the results were VDR inhibitor 12.6µM*, 12-LOX inh -18.8%, GRP78 ERSR act -14.8%, G9a block -7.2%[12.7 µM], Sfp inh 6.7%, VDR inh confirm inconclusive, VDR FP 11.2µM*, VDR bla reporter inconclusive and VDR cytotox 20.6µM*.
Screening CCCOc1ccc(Cl)cc1/C=C1/C(=O)ON=C1C returned VDR inhibitor 25.1µM*, 12-LOX inh inconclusive, GRP78 ERSR act -1.7%, G9a block 31.6µM*, Sfp inh inconclusive, VDR inh confirm 10.6*, VDR FP 3.55µM*, VDR bla reporter 13.0% and VDR cytotox inconclusive.
COCC(C)NC(=O)c1cc2cc(N(C)S(=O)(=O)c3ccc(C)cc3)ccc2s1 (stereo not drawn) was read as 12-LOX inh 21.4%.
`CCOc1cc(/C=C2/C(=O)ON=C2C)ccc1OCc1ccc(F)cc1` gave VDR inhibitor 79.4µM*, 12-LOX inh inconclusive, GRP78 ERSR act -0.9%, G9a block inconclusive, Sfp inh 50.1µM*, VDR inh confirm inconclusive, VDR FP 157.4%, VDR bla reporter -4.8% and VDR cytotox -34.0%.
Screening O=C(/C=C\c1ccccc1)c1ccccc1O returned GRP78 ERSR act -2.8% and Sfp inh 14.4%.
For O=[N+]([O-])c1c(Nc2ccccc2O)cc(Cl)c2nonc12 the results were VDR inhibitor 44.7µM*, 12-LOX inh inconclusive, GRP78 ERSR act -13.9%, Sfp inh -63.6%, VDR inh confirm 4.23*, VDR FP inconclusive, VDR bla reporter 4.61µM* and VDR cytotox 13µM*.
O=C(NC1CCCCCC1)C(=S)N1CCOCC1 was read as VDR inhibitor 17.8µM*, 12-LOX inh inconclusive, GRP78 ERSR act 3.0%, G9a block inconclusive, Sfp inh 15.8µM*, VDR inh confirm 21.2*, VDR FP inconclusive, VDR bla reporter -4.4% and VDR cytotox 21.9%.
Screening Cc1ccc(/C=c2\sc3nc(-c4cccnc4)nn3c2=O)cc1 returned VDR inhibitor inconclusive, 12-LOX inh -21.0%, GRP78 ERSR act 0.7%, G9a block inconclusive, Sfp inh 10.2%, VDR inh confirm 2.24*, VDR FP 1.12µM*, VDR bla reporter 2.7% and VDR cytotox 17.8%.
COc1ccc(S(=O)(=O)CC(=O)c2cc3cc(Br)ccc3oc2=O)cc1 was read as VDR inhibitor inconclusive, 12-LOX inh 7.94µM*, GRP78 ERSR act 11.3%, G9a block 25.1µM*, Sfp inh -22.7%, VDR inh confirm 10*, VDR FP 3.98µM*, VDR bla reporter -26.0% and VDR cytotox 28.5%.
For CC(=O)c1cnn(-c2cc(Nc3ccc(F)cc3)ncn2)c1C the results were 12-LOX inh 1.6%.
For O=C(c1ccc(-c2ccccc2Cl)o1)N1CCC1 the results were VDR inhibitor -9.7%, 12-LOX inh -15.5%, GRP78 ERSR act 1.5% and G9a block inconclusive.
`COc1ccc(NC(=O)/C(Cl)=C(/Cl)S(=O)Cc2ccccc2)cn1` (stereo not drawn) gave VDR inhibitor 14.1µM*, 12-LOX inh inconclusive, GRP78 ERSR act -14.3%, G9a block 11.2µM*, Sfp inh 39.8µM*, VDR inh confirm 4.23*, VDR FP inconclusive, VDR bla reporter inconclusive and VDR cytotox inconclusive.
Screening C=CCOc1c(Br)cc(/C=C2/C(=O)ON=C2C)cc1OC returned VDR inhibitor 44.7µM*, 12-LOX inh 15.8µM*, GRP78 ERSR act -2.6%, G9a block 31.6µM*, Sfp inh inconclusive, VDR inh confirm 9.47*, VDR FP inconclusive, VDR bla reporter -9.9% and VDR cytotox 11.0%.
Screening C#CCOc1c(Cl)cc(/C=C2/C(=O)ON=C2C)cc1OCC returned VDR inhibitor inconclusive, 12-LOX inh 44.7µM*, GRP78 ERSR act 7.9%, G9a block 39.8µM*, Sfp inh 79.4µM*, VDR inh confirm 7.94*, VDR FP 7.94µM*, VDR bla reporter -4.4% and VDR cytotox 9.9%.
CCOC(=O)CS(=O)(=O)c1nc(-c2ccccc2)cc(C(F)(F)F)n1 was read as VDR inhibitor 20µM*, 12-LOX inh 59.6%, GRP78 ERSR act -15.4%, G9a block 35.5µM*, Sfp inh 50.1µM*, VDR inh confirm 7.52*, VDR FP inconclusive, VDR bla reporter inconclusive and VDR cytotox inconclusive.

Compound activity (PubChem)
